# In all, about 69,000 compounds went through this assay and about 8,600 (12%) showed an effect of 50% or more. The sample holds strong results, similar compounds and a random draw of the others, so the mix is not that of the screen.
# Tested on: Plasmodium berghei
# Assay: Screen against P. berghei liver stage (PbLuc), transformed with Luciferase, at 10uM
# Assay type: functional, HepG2
# Details: tested at 10 uM
row,Compound,INHIBITION [%]
1,Cc1cc(N2CCOC(c3ccccn3)C2)nc(N)n1 (stereo unspecified),2.6925
2,CC(O)CN1CCC(CN(C)Cc2cccc(C(=O)N(C)C)c2)CC1 (stereo unspecified),21.5
3,COC[C@@]12CCO[C@@H]1CCN(C(=O)COc1ccc(C)cc1)C2,-3.52
4,CN(Cc1ccsc1)C(=O)c1nc(N2CCCCC2)ncc1Cl,26.7
5,CC(C)CN1CC2(CCN(C(=O)C(O)c3ccccc3Cl)CC2)CC1=O (stereo unspecified),6.88
6,COc1cc(N2C[C@@H]3COC[C@]3(COc3cccnc3)C2)ncn1,42.1
7,CC1CCN(c2ncc(C#N)c(N)n2)CC1,-10.3
8,Cc1nc(CNC(C)c2cccc(S(=O)(=O)N(C)C)c2)no1 (stereo unspecified),39.7
9,O=C(Cc1ccsc1)N1CCC(c2noc(-c3ccncc3)n2)CC1,-0.902
10,CC(C)NC(=O)C1CN(C(=O)N(C)C)CC12CCOCC2 (stereo unspecified),89.2
11,CCNc1nc(C)c(C(=O)N2CCN(c3ncccc3C)CC2)s1,-11.2
12,COc1cccc(OC)c1C(=O)NCC(c1cccn1C)N1CCCC1 (stereo unspecified),30
13,O=S(=O)(c1cccc(Cl)c1)N1C[C@@H]2CCN[C@@H]2C1,-14.7
14,COCCOCC(=O)N1CCC2(CCCN(C3CCOCC3)C2=O)C1 (stereo unspecified),-7.7
15,COC(=O)C(c1ccccc1)N(C)C(=O)c1ccnc(C)n1 (stereo unspecified),23.7
16,O=C(c1cn(CC(=O)N2CCCCC2)c2ccccc12)C1CC1,13.94
17,Nc1nnc(CCNc2ncnc3c2CCN(C(=O)C2CC2)C3)s1,-10.2
18,Cc1cc2c(N)nc(=O)n(CC(=O)Nc3ccccc3)c2s1,1.45
19,Cc1cc(C(F)(F)F)nn1CC(C)C(=O)Nc1ccccn1 (stereo unspecified),-22.2
20,Cc1cnn(CCC(=O)NC2CCc3nc(C)cn3C2)c1 (stereo unspecified),5.9
21,CCN1CCC2(CC1)CN(C(=O)c1cccnc1)c1ccc(Cl)cc12,60.2
22,CC(C)C(=O)NC1COC2(CCN(Cc3cccnc3)CC2)C1 (stereo unspecified),16.1

row,Compound,INHIBITION [%]
1,CN1CCN(c2ccc3ccc(C(=O)N4CCCCO4)cn23)CC1,-12.4
2,CNC(=O)N1C[C@@H]2C[C@H](C(=O)Nc3ccccc3)[C@H](C1)O2,62
3,Cn1ccc(C(=O)N2CCc3[nH]nc(Nc4ccccc4)c3C2)n1,17.04
4,CCCN(CCC)Cc1nnsc1Cl,10.8
5,Cc1nn(C)c(C)c1CN(C)S(=O)(=O)c1c(C)n[nH]c1C,53.5
6,Cc1cc(N2CCN(CC(=O)N(C)C)CC2)nc(-c2ccncc2)n1,4.74
7,O=C(Cc1cccnc1)N1CCC(c2nnc(-c3ccccn3)o2)CC1,1.5235
8,CC(C)C[C@H](NCc1cc(O)c2cccc(F)c2n1)C(N)=O,3.03
9,Cc1nc(N2Cc3cnn(Cc4ccc(F)cc4)c3C2)no1,12.8
10,CCCNC(=O)c1cc(-c2cnc(N3CCCC3)nc2)cn1C,64.9
11,COc1ccc(N2CCN(C(=O)COc3c(C)occc3=O)CC2)cc1,-1.99
12,Cc1ccccc1C(=O)N1CCC2(CCCN2CCN(C)C)CC1,-35.6
13,CC(=O)N1CC[C@@]2(C(=O)Nc3ccccc3)CCN(S(C)(=O)=O)CC[C@@H]12,41.2
14,CC(C)NC(=O)N1CCc2ncc(CN3CCOCC3)n2CC1,21.6
15,Cc1nnc(CN(C)C2CCN(Cc3nc4ccccc4n3C)C2)o1 (stereo unspecified),-25.8
16,O=C(CN1CCC(c2cc(=O)n3c(n2)CCCCC3)C1)N1CCCCC1 (stereo unspecified),1.5
17,CN1CCN(C2COC3(CCN(Cc4ccc(F)cc4)CC3)C2)CC1 (stereo unspecified),54.4
18,Cc1ccc(CN(C)C(=O)CN2CCCC2Cn2cncn2)cc1 (stereo unspecified),42.4
19,COc1cc(N2C[C@@H]3COC[C@]3(COc3ccccn3)C2)ncn1,-6.3
20,CCc1ocnc1C(=O)N1CCOC(CCCC(C)C)C1 (stereo unspecified),12.8
21,CC(C)Nc1cccc(CC2CCN(C)C2)n1 (stereo unspecified),-52.6
22,Cc1cnn(CCNCC(O)c2ccc(S(C)(=O)=O)cc2)c1 (stereo unspecified),12.6

row,Compound,INHIBITION [%]
1,CCN(CC)C(=O)Cn1ccc2cc(NC(=O)COC)ccc21,-7.267
2,CC(C)c1cc(N[C@@H](CO)C(N)=O)n2nccc2n1,42.3
3,O=c1c2sccc2nc2n1CCN(Cc1cc(F)ccc1F)CC2,3.91
4,O=C(c1ccc(-c2cnco2)cc1)N1CCC(Nc2cccnn2)CC1,-46.2
5,N#Cc1cccc(C(=O)N2CCCC(O)(CO)CC2)c1 (stereo unspecified),66.9
6,Cc1occc(=O)c1OCC(=O)N1CCN(c2cccc(Cl)c2)CC1,-5.77
7,CC(C)c1noc(CCCC(=O)N2CCC(Cc3cccnc3)CC2)n1,27.1
8,O=C1CN(Cc2ccc3ccccc3n2)CCN1C1CCCC1,36
9,CCc1ccc(NC(=O)N2C[C@@H]3C[C@H](C(=O)N4CCCC4)[C@H](C2)O3)cc1,45.4
10,Cc1ccc(-c2ccnc(NC(c3ncccc3C)C3CC3)n2)c(C)n1 (stereo unspecified),51.2
11,COc1cccc(CCC(=O)N2CCN(CC(C)(C)O)CC2)c1,4.3
12,Cc1ccc(-c2cc(N)c(=O)n(CC(=O)NC3CCCC3)n2)s1,6.32
13,Cc1nc(CN2C[C@@H]3CN(C(=O)c4ccnnc4)C[C@@H]3C2=O)cs1,13.6
14,Cc1ccsc1CN1CCC2(CC1)CC(OCc1cccnc1)CO2 (stereo unspecified),26
15,c1ccc(Cc2noc(CN(Cc3cccs3)CC3CCCO3)n2)cc1 (stereo unspecified),15.3
16,CCN1CCC(=O)N(C)Cc2cc(F)ccc21,35.8
17,CCN(Cc1cccc2c1OCO2)CC1CCCO1 (stereo unspecified),50.5
18,CN1CCN(CCC(F)(F)C(F)F)CC12CCNC(=O)CC2 (stereo unspecified),49.9
19,CCc1nccn1C1CCCN(C(=O)COCC(F)(F)F)C1 (stereo unspecified),45.6
20,CCc1nc(CN2CCCN(c3ncnc4ccsc34)CC2)no1,91.1
21,CCn1nccc1CN(C)C(=O)Cn1cc2c(n1)c(C)nn2CC,35
22,O=C(CCC1CCCC1)NCCn1nc(C2CCNC2)c2nccnc21 (stereo unspecified),67.1

row,Compound,INHIBITION [%]
1,Cc1nc2c(s1)C(N(C)C(=O)NCCCC(C)(C)CO)CCC2 (stereo unspecified),3.67
2,O=C(O)C1(Oc2ccc(Cl)cc2)CCN(C2CCOCC2)CC1,24.7
3,CCN(Cc1cn(CC2CCNCC2)nn1)CC1CCCO1 (stereo unspecified),-16.3
4,CC(C)c1nnc2ccc(N3CCC(C(=O)NC4CC4)CC3)nn12,-18.9
5,Cc1cccc(OCCC(=O)N2CCCN(CC(N)=O)CC2)c1C,55.9
6,Cc1ccccc1-c1noc(CN2CCn3c(nnc3C3CC3)C2)n1,55.9
7,O=C(c1ccoc1)N1CC[C@@H](N2CCOCC2)[C@@H]1Cc1ccccc1,35.7
8,O[C@]12CCNC[C@H]1CN(c1ccnc3ccccc13)CC2,56.7
9,CN1CC(=O)N(c2cccc(F)c2)CC12CCN(Cc1cnn(C)c1)C2 (stereo unspecified),18.2
10,CCC(=O)NC(c1ccc(C)cc1)c1cccc(S(C)(=O)=O)c1 (stereo unspecified),34.7
11,CN(C)C[C@@H]1C[C@@H]2CN(C(=O)c3ccoc3)CC[C@@H]2N1CC1CC1,25.7
12,COc1ccc(-c2nccn2CC(O)CN2CCCC2)c(F)c1 (stereo unspecified),61.5
13,O=C(Cc1n[nH]c2ccccc12)N1CCCC1Cn1cccn1 (stereo unspecified),24
14,O=C(c1ccnnc1)N1CC[C@]2(C[C@H](Oc3ncccc3F)CO2)C1,-29.3
15,CC(C)C(=O)NCCCNC(=O)Nc1cc(-c2ccccc2)ns1,-89.2
16,Cc1cnn(C2CN(CC(O)COCc3ccc4c(c3)OCO4)C2)c1 (stereo unspecified),32.3
17,Cc1ccccc1C1(C(=O)NCCN2CCC(C)CC2)CCOCC1,55.1
18,COCCNC(=O)c1cnc(N(C)C)nc1C,14.2
19,Cc1cc2cccc(C(=O)N3CCOC(CCN(C)C)C3)c2o1 (stereo unspecified),33
20,CN1CC[C@]2(CN(Cc3nccs3)C[C@H]2c2ccccc2)C1=O,-2.41
21,COCC(=O)N1CCC2(COCc3cnc(N4CCOCC4)nc32)C1 (stereo unspecified),84.7
22,CS(=O)(=O)NCCCN1CCCC1c1ccccc1 (stereo unspecified),9.25

row,Compound,INHIBITION [%]
1,O=C(C1CCOC1)N1CCC2(CC1)COC2 (stereo unspecified),19.8
2,Cc1nccc(NCc2cc3n(n2)CCCN(C(=O)C2CCC2)C3)n1,21.1
3,COc1ccc(-c2cnc(N(C)C)nc2C2CN(C(C)=O)CCO2)cc1 (stereo unspecified),7.52
4,O=C(NCc1ccncc1)N1CCSCC1c1ccc(Cl)cc1 (stereo unspecified),-23.2
5,Cc1ccccc1NS(=O)(=O)c1ccc(C(=O)O)cc1F,10.5
6,CC(C)c1ncc2c(n1)CN(Cc1cccc(C(N)=O)c1)CC2,-34
7,N#Cc1ccc(N2CCC(OCCc3ccccc3)CC2)nc1,45.5
8,Cc1noc(C)c1CN1C[C@@H]2CC(F)(F)C[C@@H]2C1,87.2
9,CN1CC2(CCC(C(=O)O)CC2)Oc2ccccc2C1=O (stereo unspecified),-4.35
10,CCN(CCN(C)C)c1nc(CCN)nc2sc(C)c(C)c12,71
11,CC(=O)Nc1c(C)noc1C=Cc1ccc(C)c(S(=O)(=O)NC2CC2)c1,11.6
12,Cn1cccc1C(=O)N1CC[C@@]2(O)CCN(S(C)(=O)=O)C[C@H]2C1,42.1
13,COCCNC(=O)C1CN(Cc2ccncc2)Cc2ccnn2C1 (stereo unspecified),89.3
14,O=C(c1ncoc1C1CC1)N1CCCN(CCCc2ccccc2)CC1,83.9
15,CC(C)CCN1CCC2(CC1)CN(C(=O)c1cnccn1)CCO2,-12.6
16,COc1c(C)cnc(CN2CCn3c(C)nnc3C2)c1C,-7.53
17,CC[C@H]1N(CC2CCOCC2)CCC[C@]12CCC(=O)N2,27.5
18,CC(C)Oc1ccc(C(=O)NCc2ccnc(N3CCCC3)c2)cn1,79.9
